From PubChem BioAssay (NCI)
Compounds without any hit were thinned out: in the full panel of roughly 79,000, 15% have a hit. Unmarked numbers belong to inactive results. Calls of active or inactive are those of the source. Rule as the data show it: active = growth inhibition above about 70%; inactive = the rest.

Experiment: NCI Yeast Anticancer Drug Screen. Data for the bub3 strain (AID 167)
Details: S. cerevisiae bub3 mutant strain, at 50.0 µM, stronger effect = higher value
Outline: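 Steps: expose the mutant yeast strain to compound; grow alongside vehicle-treated cultures; measure growth; express inhibition against the vehicle cultures.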

In order of falling growth inhibition:
1. Cn1c(=O)oc2cc(C(=O)CN3CCN(Cc4ccc5c(c4)OCO5)CC3)c(Cl)cc21  53.4%
2. N#C/C(N)=C(\C#N)NC=NCc1ccccc1  26.3%
3. Cc1cc(/C=C2\SC(=S)NC2=O)cc(C)c1O  22.8%
4. O=C(/C(=C/c1ccccc1)N1CCOCC1)c1cccc2ccccc12  21.4%
5. COc1ccc(C(O)(c2ccccc2C)c2ccccc2OC)cc1 (stereo not given)  20.7%
6. COc1cc2ccc3c[n+]4ccccc4cc3c2cc1OC  20.2%
7. CCOC(=O)C(=O)Nc1ccc2cc(OC)ccc2c1C#N  19.4%
8. COc1cc2ccc(=O)oc2cc1O  16.4%
9. O=C(O)C1(c2ccccc2)CC1  15.9%
10. Nc1nc(N)nc(-c2ccccc2-c2nc(N)nc(N)n2)n1  14.2%
11. CCC1CN2CCc3cc(OC)c(OC)cc3C2CC1C#N (stereo not given)  12.1%
12. COC(=O)C(Cc1ccc2c(c1)CCC2)Cc1ccc2c(c1)CCC2  11.1%
13. CC1(C)OC(=O)c2c(cc(N3CCOCC3)oc2=O)O1  11.1%
14. CC(=O)OC1CC2(c3ccccc3)C(=O)c3ccccc3N2O1 (stereo not given)  10.2%
15. CCCC(=O)c1ccc(C)cc1  8.65%
16. COc1cc(C)oc(=O)c1  8.1%
17. CC(=O)OC(C(=O)Nc1ncccn1)c1ccccc1 (stereo not given)  4.5%
18. CCCCCCCCCCc1ccc(CCCCCCCCCC)cc1  2.05%
19. NC1=NC(=O)C(CC(=O)Nc2ccc([N+](=O)[O-])cc2[N+](=O)[O-])S1 (stereo not given)  2%
20. COc1ccc(C(CN(C)C(C)C)OC(=O)C(c2ccccc2)c2ccccc2)cc1OC (stereo not given)  1.25%
21. N#Cc1ccc(OC(=O)Nc2cccc(Cl)c2Cl)cc1  0.55%
22. NCC(O)CN  -0.55%
23. CCCCCCCCCCCCCCCC/C(C(=O)OC)=C(/O)C(=O)OCC  -1.2%
24. COc1cc2c(c(Cl)c1OC)CCN(C)CC2c1ccccc1 (stereo not given)  -1.45%
25. O=C(N/N=C\c1c[nH]c2ccccc12)N/N=C/c1c[nH]c2ccccc12  -3.45%
26. CN(C)C1=CC(=O)NC(c2ccccc2)C1 (stereo not given)  -3.45%
27. NNC(=S)N/N=C(/C(=O)Nc1cc(Cl)ccc1Cl)C1C(=O)Nc2ccccc2S1=O (stereo not given)  -6.6%
28. O=C1C(Cl)C(c2ccccc2O)N1n1cnc2ccccc2c1=O (stereo not given)  -7.8%
29. CCCCCCC(CC)C(N)=O (stereo not given)  -8.15%
30. N[N+]1(CCS(N)(=O)=O)CCOCC1  -8.3%
31. O=C(N/N=C/c1ccc(Cl)cc1Cl)c1ccccc1  -8.65%
32. CC(C)(/C=N\O)NO  -9.05%
33. COC[C@@H](N=CN1CCc2cc(OC)c(OC)cc2C1)C(C)(C)C  -11.3%
34. CC(=O)/C(=C/n1c(=S)[nH]c2ccccc21)C(=O)Nc1ccc([N+](=O)[O-])cc1  -14.1%
35. CCCOc1cc2c(cc1C(C)c1ccc(OC)cc1)OCO2 (stereo not given)  -14.4%
36. C#CCCC#C  -16.1%
37. CC(=O)Nc1ccc(C)cc1[N+](=O)[O-]  -42.5%
38. CC(C)(C)OC(=O)C(C1NC(C(=O)O)C(C)(C)S1)N1C(=O)c2ccccc2C1=O (stereo not given)  -56.4%

With O=C(Nc1cccc2ccccc12)Oc1cccc2cccnc12 the growth inhibition was 98.5% (active).
In the case of CCC[CH2][Sn]([C]#[C][Sn]([CH2]CCC)([CH2]CCC)[CH2]CCC)([CH2]CCC)[CH2]CCC, the growth inhibition is reported as 99.3% (active).

Experiment: NCI Yeast Anticancer Drug Screen. Data for the mlh1 rad18 strain (AID 175)
Details: S. cerevisiae mlh1 rad18 strain growth inhibition; at 50.0 µM; stronger effect = higher value
Outline: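 Cells of a genetically altered yeast strain, deficient in DNA damage repair, were treated with compound. Their growth was then compared with that of vehicle-treated cultures to give inhibition.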

In order of falling growth inhibition:
1. COc1ccc(C(O)(c2ccccc2C)c2ccccc2OC)cc1 (stereo not given)  27.9%
2. CCC1CN2CCc3cc(OC)c(OC)cc3C2CC1C#N (stereo not given)  23.1%
3. Cn1c(=O)oc2cc(C(=O)CN3CCN(Cc4ccc5c(c4)OCO5)CC3)c(Cl)cc21  23.1%
4. O=C(/C(=C/c1ccccc1)N1CCOCC1)c1cccc2ccccc12  19.9%
5. CC(=O)OC1CC2(c3ccccc3)C(=O)c3ccccc3N2O1 (stereo not given)  19.6%
6. COc1cc2ccc3c[n+]4ccccc4cc3c2cc1OC  14%
7. Cc1cc(/C=C2\SC(=S)NC2=O)cc(C)c1O  13.7%
8. N[N+]1(CCS(N)(=O)=O)CCOCC1  13.5%
9. O=C(O)C1(c2ccccc2)CC1  7.85%
10. Nc1nc(N)nc(-c2ccccc2-c2nc(N)nc(N)n2)n1  6.65%
11. COc1cc2ccc(=O)oc2cc1O  4.05%
12. COc1cc(C)oc(=O)c1  3.3%
13. CCCC(=O)c1ccc(C)cc1  2.65%
14. COc1cc2c(c(Cl)c1OC)CCN(C)CC2c1ccccc1 (stereo not given)  1.85%
15. NCC(O)CN  1.45%
16. NNC(=S)N/N=C(/C(=O)Nc1cc(Cl)ccc1Cl)C1C(=O)Nc2ccccc2S1=O (stereo not given)  -0.35%
17. CC(C)(/C=N\O)NO  -0.9%
18. CC1(C)OC(=O)c2c(cc(N3CCOCC3)oc2=O)O1  -1.25%
19. O=C(N/N=C/c1ccc(Cl)cc1Cl)c1ccccc1  -3.9%
20. CCCCCCCCCCCCCCCC/C(C(=O)OC)=C(/O)C(=O)OCC  -5.75%
21. C#CCCC#C  -5.8%
22. CCCCCCC(CC)C(N)=O (stereo not given)  -7.6%
23. CCCCCCCCCCc1ccc(CCCCCCCCCC)cc1  -7.9%
24. NC1=NC(=O)C(CC(=O)Nc2ccc([N+](=O)[O-])cc2[N+](=O)[O-])S1 (stereo not given)  -8.55%
25. N#Cc1ccc(OC(=O)Nc2cccc(Cl)c2Cl)cc1  -9.45%
26. CC(=O)OC(C(=O)Nc1ncccn1)c1ccccc1 (stereo not given)  -10.9%
27. CN(C)C1=CC(=O)NC(c2ccccc2)C1 (stereo not given)  -11.6%
28. CC(=O)/C(=C/n1c(=S)[nH]c2ccccc21)C(=O)Nc1ccc([N+](=O)[O-])cc1  -13.2%
29. O=C1C(Cl)C(c2ccccc2O)N1n1cnc2ccccc2c1=O (stereo not given)  -16.2%
30. COC[C@@H](N=CN1CCc2cc(OC)c(OC)cc2C1)C(C)(C)C  -17%
31. CC(C)(C)OC(=O)C(C1NC(C(=O)O)C(C)(C)S1)N1C(=O)c2ccccc2C1=O (stereo not given)  -17.4%
32. COc1ccc(C(CN(C)C(C)C)OC(=O)C(c2ccccc2)c2ccccc2)cc1OC (stereo not given)  -17.5%
33. CCOC(=O)C(=O)Nc1ccc2cc(OC)ccc2c1C#N  -17.8%
34. N#C/C(N)=C(\C#N)NC=NCc1ccccc1  -21.1%
35. COC(=O)C(Cc1ccc2c(c1)CCC2)Cc1ccc2c(c1)CCC2  -22.4%
36. O=C(N/N=C\c1c[nH]c2ccccc12)N/N=C/c1c[nH]c2ccccc12  -37.9%
37. CC(=O)Nc1ccc(C)cc1[N+](=O)[O-]  -43.2%
38. CCCOc1cc2c(cc1C(C)c1ccc(OC)cc1)OCO2 (stereo not given)  -53%

For O=C(Nc1cccc2ccccc12)Oc1cccc2cccnc12, the growth inhibition was 98% (active).
In the case of CCC[CH2][Sn]([C]#[C][Sn]([CH2]CCC)([CH2]CCC)[CH2]CCC)([CH2]CCC)[CH2]CCC, the growth inhibition is reported as 99.4% (active).
